Reference: PubChem BioAssay AID1159580 (chemical genetic matrix, 2015)
Out of some 5,500 compounds screened, about 2,000 (36%) were called active. Another 18% or so got no clear call; they are omitted. No stated cut-off is given here; in the data, active means normalized growth mostly below about 0.91 (no sharp cut-off); inconclusive means no clear call, values can overlap the other calls; inactive means mostly above about 0.92. This is one part of the list.

Assay: chemical genetic growth profiling, strain panel (AID 1159580);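 further: tested at 20 µM; growth read once vehicle control cultures reached saturation at 30 °C; 1 = growth at the plate median or of vehicle wells; lower values mean less growth of the strain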
Conditions: S. cerevisiae deletion strains, growth OD

Measured: normalized growth

Cc1c(S(=O)(=O)O)oc2c1C(=O)C(=O)c1c-2ccc2c1CCCC2(C)C
active: locus YAL030W, strain snc1, hits give low values 0.92 | locus YBR009C, strain hhf1, hits give low values 0.885 | locus YBR231C, strain swc5, hits give low values 0.889 | locus YCL011C, strain gbp2, hits give low values 0.861 | locus YDR069C, strain doa4, hits give low values 0.874 | locus YDR137W, strain rgp1, hits give low values 0.631 | locus YDR159W, strain sac3, hits give low values 0.808 | locus YDR392W, strain spt3, hits give low values 0.586 | locus YER155C, strain BEM2 (second series), hits give low values 0.779 | locus YGL240W, strain doc1, hits give low values 0.817 | locus YJL095W, strain BCK1 (second series), hits give low values 0.912 | locus YJL129C, strain trk1, hits give low values 0.859 | locus YJL166W, strain qcr8, hits give low values 0.893 | locus YKL160W, strain elf1, hits give low values 0.896 | locus YLL026W, hits give low values 0.924 | locus YLR027C, strain aat2, hits give low values 0.9 | locus YLR221C, strain rsa3, hits give low values 0.891 | locus YLR262C, strain YPT6 (second series), hits give low values 0.57 | locus YLR320W, strain mms22, hits give low values 0.871 | locus YML120C, strain ndi1, hits give low values 0.9 | locus YMR058W, strain fet3, hits give low values 0.839 | locus YMR129W, hits give low values 0.918 | locus YNL071W, strain lat1, hits give low values 0.726 | locus YOR083W, strain WHI5, hits give low values 0.856 | locus YOR106W, strain vam3, hits give low values 0.821 | locus YPL051W, strain arl3, hits give low values 0.873 | locus YPL240C, strain hsp82, hits give low values 0.921
inactive: locus YAL021C, strain ccr4, hits give low values 0.946 | locus YAL026C, strain drs2, hits give low values 0.923 | locus YBL061C, strain skt5, hits give low values 0.954 | locus YBR023C, strain chs3, hits give low values 0.943 | locus YBR171W, strain sec66, hits give low values 0.937 | locus YBR279W, strain paf1, hits give low values 0.985 | locus YCL016C, strain dcc1, hits give low values 0.958 | locus YCL069W, strain vba3, hits give low values 0.983 | locus YCR088W, strain abp1, hits give low values 0.946 | locus YDL005C, strain med2, hits give low values 0.963 | locus YDL040C, strain nat1, hits give low values 0.959 | locus YDR001C, strain nth1, hits give low values 0.955 | locus YDR195W, strain ref2 0.974 | locus YDR297W, strain sur2, hits give low values 0.939 | locus YDR334W, strain swr1, hits give low values 0.924 | locus YDR335W, strain msn5, hits give low values 0.962 | locus YEL003W, strain gim4, hits give low values 0.928 | locus YEL037C, strain rad23, hits give low values 0.947 | locus YEL061C, strain CIN8 (second series), hits give low values 0.956 | locus YER015W, strain faa2, hits give low values 0.93 | locus YER016W, strain bim1, hits give low values 0.94 | locus YER111C, strain swi4, hits give low values 0.965 | locus YFR010W, strain ubp6, hits give low values 0.943 | locus YGL167C, strain pmr1, hits give low values 0.928 | locus YGL173C, strain kem1, hits give low values 0.965 | locus YGL227W, strain vid30, hits give low values 0.968 | locus YGL253W, strain hxk2, hits give low values 0.982 | locus YHR013C, strain ard1, hits give low values 0.913 | locus YHR027C, strain rpn1, hits give low values 0.962 | locus YHR030C, strain SLT2, hits give low values 0.982 | locus YHR079C, strain IRE1, hits give low values 0.959 | locus YHR142W, strain chs7, hits give low values 0.994 | locus YJL092W, strain hpr5, hits give low values 0.956 | locus YJL095W, strain BCK1, hits give low values 0.979 | locus YJL115W, strain asf1, hits give low values 0.952 | locus YJL154C, strain vps35, hits give low values 0.969 | locus YJL164C, strain tpk1, hits give low values 0.918 | locus YJR066W, strain TOR1, hits give low values 0.934 | locus YKR026C, strain gcn3, hits give low values 0.932 | locus YKR091W, strain srl3, hits give low values 0.95 | locus YLL001W, strain dnm1, hits give low values 0.962 | locus YLL041C, strain sdh2, hits give low values 0.938 | locus YLR113W, strain HOG1, hits give low values 0.967 | locus YLR258W, strain gsy2, hits give low values 0.95 | locus YLR342W, strain FKS1, hits give low values 0.916 | locus YLR357W, strain rsc2, hits give low values 0.905 | locus YLR370C, strain arc18, hits give low values 0.949 | locus YLR384C, strain iki3, hits give low values 0.926 | locus YMR125W, strain sto1, hits give low values 1 | locus YMR205C, strain PFK2, hits give low values 0.912 | locus YMR231W, strain pep5, hits give low values 0.933 | locus YNL183C, strain NPR1, hits give low values 0.932 | locus YNL209W, strain ssb2, hits give low values 0.955 | locus YNL248C, strain rpa49, hits give low values 0.962 | locus YNL322C, strain KRE1 (second series), hits give low values 0.916 | locus YNR049C, strain mso1, hits give low values 0.976 | locus YOR001W, strain rrp6, hits give low values 0.935 | locus YOR070C, strain gyp1, hits give low values 0.949 | locus YOR080W, strain dia2, hits give low values 0.93 | locus YOR231W, strain MKK1, hits give low values 0.98 | locus YOR265W, strain rbl2, hits give low values 0.937 | locus YOR270C, strain vph1, hits give low values 0.956 | locus YOR290C, strain snf2, hits give low values 0.95 | locus YPL078C, strain atp4, hits give low values 0.931 | locus YPL106C, strain sse1, hits give low values 0.857 | locus YPL256C, strain CLN2, hits give low values 0.968
